sEH inhibitor: soluble epoxide hydrolase (human) inhibition; recombinant human sEH enzymatic activity assay; AID 707; 91,000 compounds, 0.34% hits; inhibition, % at 2 µM; in the data active = inhibition above about 80%
CYP2C9 activ: CYP2C9 (human) activation; P11712; activation factor at 5 µM; recombinant CYP2C9, luciferin-H conversion, luminescence; hits give high values; factor 1 = untreated enzyme, 0 = blocked; 96,000 compounds, 1.4% hits;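 active = activation factor of 2 or more for CYP2C9 at a 5 µM dose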
CYP2C19 inh: blocks human cytochrome P450 2C19. P33261. CYP2C19 Supersomes, luciferin-H EGE luminescence, 30 min. inhibition, % at 5 µM. 96,000 compounds, 21% hits. AID 778;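 active = CYP2C19 inhibition above a set limit at 5 µM in the primary screen, cut at about 50% in these data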
sEH act: activators of human soluble epoxide hydrolase; P34913; 91,000 compounds, 0.04% hits; AID 717; purified human sEH enzymatic activity, activator screen; activation, % at 2 µM; in the data active = activation above about 37%
CYP2C9 inh: blocks human cytochrome P450 2C9. P11712. CYP2C9 Supersomes, luciferin-H conversion, luminescence. inhibition, % at 5 µM. 96,000 compounds, 20% hits;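 active = blocking of liver enzyme CYP2C9 beyond about 50% at 5 µM, limit read from the data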
CYP2C19 act: cytochrome P450 2C19 (human) activation. P33261. recombinant CYP2C19, luciferin-H EGE luminescence; hits give high values; 0 = fully inhibited enzyme, 1 = untreated enzyme. activation factor at 5 µM. 96,000 tested, under 10 active;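 active = activation factor of at least 2 at 5 µM in the primary screen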
A number is an active result; – = inactive; · = no result shown. A selection: hits, their analogues and other compounds. The true share with any hit is near 27%.

SMILES	sEH inhibitor	CYP2C9 activ	CYP2C19 inh	sEH act	CYP2C9 inh	CYP2C19 act
CCOc1cc(NC(=O)c2ccco2)c(OCC)cc1NC(=O)c1cc(OC)c(OC)c(OC)c1	–	–	–	–	56.6	–
Cc1cc(C)cc(N(C(=O)Cn2nnc3ccccc32)C(C(=O)NCc2ccco2)c2ccncc2)c1 (stereo unspecified)	–	–	–	–	–	–
O=C(CN1C(=O)CCSc2ccccc21)Nc1cccc(F)c1	·	–	78.4	·	66.7	–
CC1(C)C(=O)OC(c2c(F)c(F)c(F)c(F)c2F)C2(CCCCC2)C1=O (stereo unspecified)	–	–	–	–	–	–
CC(=O)OCCNC(=O)Cn1cnc2c1c(=O)n(C)c(=O)n2C	·	–	–	·	–	–
COc1cccc(-c2nc(CS(=O)(=O)CC(=O)N3CCN(c4ccccn4)CC3)c(C)o2)c1	·	–	–	·	51.2	–
CSC1=C(C#N)C(c2cccs2)CC(=O)N1C (stereo unspecified)	·	–	–	·	–	–
CCCCN=C(C)c1c(O)c2ccccc2oc1=O	–	–	84.9	–	55.6	–
CCCCCOC(=O)c1ccc(OC(=O)c2cncc(Br)c2)cc1	–	–	–	–	–	–
O=S(=O)(N1CCOCC1)n1cnc2ccccc21	–	–	–	–	–	–
CCC(C)(C)n1nnnc1C(c1ccccn1)N1CCN(c2cccc(OC)c2)CC1 (stereo unspecified)	–	·	·	–	·	·
CCOC(=O)c1c(C)[nH]c(C)c1C(=O)CSc1nc(N)cc(=O)[nH]1	–	–	–	–	–	–
Cn1c(SCc2ccc(C#N)cc2)nnc1-c1cccc(Cl)c1	–	–	74	–	–	–
COc1cc(C(=O)NCc2nnc(SCC(=O)Nc3cccc(C)c3)o2)cc(OC)c1OC	–	–	–	–	–	–
O=C(CSc1nnc(-c2ccco2)o1)c1ccccc1	–	–	–	–	–	–
Clc1ccc(Cn2ncc3c(N4CCOCC4)ncnc32)cc1	–	–	67	–	–	–
O=C(Nc1cccc(-c2nc3cc(Cl)ccc3o2)c1)C1CCCO1 (stereo unspecified)	–	–	–	–	71	–
Nc1nnc(SCc2ccc(F)cc2)s1	–	–	70	–	–	–
Fc1ccc(Br)cc1C1C=C(c2ccc(Br)cc2)Nc2ncnn21 (stereo unspecified)	–	–	87	–	56	–
Cc1occc1C(=O)NCc1cccs1	–	·	·	–	·	·
CC1CN(C(=O)Cc2ccc(-c3ccccc3)cc2)CC(C)O1 (stereo unspecified)	–	–	57.9	–	56.7	–
CC(Sc1nnc(NC(=O)c2cc3ccccc3oc2=O)s1)c1ccccc1 (stereo unspecified)	–	–	–	–	–	–
Cc1ccc(C)n1-c1ccc(C(=O)O)cc1	–	–	–	–	56	–
CCC1CCCCN1C(=O)CSc1nnc(CNC(=O)COc2ccc(Cl)cc2)o1 (stereo unspecified)	–	–	–	–	62	–
CN(C)CCNC(=O)c1c(O)c2c([nH]c1=O)CCCC2	–	–	–	–	–	–
SMILES	sEH inhibitor	CYP2C9 activ	CYP2C19 inh	sEH act	CYP2C9 inh	CYP2C19 act
CN(C)S(=O)(=O)c1cc(S(=O)(=O)N(C)C)c(Cl)cc1N	·	–	–	·	–	–
Cc1cccn2cc(CCNC(=O)c3ccc(Br)o3)nc12	–	–	–	–	–	–
Cc1nc2scc(-c3cccs3)c2c(=O)o1	–	–	80	–	55	–
COc1ccc(CCNC(=O)c2sc3cc(C)ccc3c2Cl)cc1	–	–	50.2	–	55.9	–
Fc1ccccc1N1CCN(Cc2nc(-c3ccccc3)no2)CC1	–	–	–	–	–	–
COC(=O)c1ccc(NC(=S)Nc2ccccc2)cc1	–	–	52	–	–	–
COc1ccc(/C=C(/NC(C)=O)C(=O)O)cc1	–	–	–	–	–	–
O=C(NC1CC1)C1CCCN1S(=O)(=O)c1ccc2ccccc2c1 (stereo unspecified)	–	–	–	–	–	–
O/N=C(\c1ccc(Cl)cc1)c1ncc(C(F)(F)F)cc1Cl	–	–	98	–	86	–
CCCCN(C)C(=O)C1CCN(Cc2ccc(OCc3ccccc3)cc2)CC1	–	·	·	–	·	·
COc1cccc(N=C2SC(C(=O)Nc3ccc(F)cc3)CC(=O)N2C)c1 (stereo unspecified)	·	–	83	·	99	–
COc1ccc(OCC(=O)Nc2cccc(-c3nc4ccccc4[nH]3)c2)cc1	–	–	65	–	94	–
CCCCS(=O)(=O)NC1=NCN(CCO)CN1	·	–	–	·	–	–
CC(=O)c1cccc(NC(=O)c2ccc(N(Cc3ccc(C)cc3)S(C)(=O)=O)cc2)c1	–	–	85.2	–	85.4	–

Compound activity (PubChem BioAssay)
